Experimental data: PubChem BioAssay AID2717 (Broad Institute, 2010)
Values joined by “and” are separate entries in the source; they are usually repeats but may differ in a detail not shown here. Equal values may be shown once. The campaign covered roughly 300,000 compounds. About 3,200 (1.1%) were called active. Rule as the data show it: active = inhibition above about 75%; inconclusive = no clear call, values can overlap the other calls; inactive = below that; tested in HMLE shEcad cells. Shown is part of a subset that was picked to be rich in actives.

Test: cancer stem cell viability inhibitors, primary screen, luminescence (AID 2717)
Conditions: cancer stem cell-like cells viability, at 7.5 µM, hits give high values
With `COc1ccc(-c2sc3ccc(OC)cc3c2C#Cc2ccccn2)cc1` the inhibition was 111% (active). In the case of `Cc1csc(NC(=O)NC2(C(F)(F)F)Oc3ccccc3O2)n1`, the inhibition is reported as 36.6% (inactive). With `CC(C)c1ccccc1OCC(O)CN(CC(O)COc1cccc2ccccc12)C(C)C` (configuration not stated) the inhibition was 102% (active). In the case of `COc1cccc(NC(=O)COc2cccnc2[N+](=O)[O-])c1`, the inhibition is reported as -14.1% (inactive). With `COc1cc(S(=O)(=O)N2CCN(C(=O)C3CC3)CC2)ccc1NC(C)=O` the inhibition was 1.76% (inactive). With `COc1ccc(-c2oc(/N=C/N3CCCC3)c(C#N)c2-c2ccc(OC)cc2)cc1` the inhibition was -4.12% (inactive). In the case of `Cc1ccc(Br)c(NS(=O)(=O)c2cccc(C(=O)N3CCNC(=O)C3)c2)c1`, the inhibition is reported as -15.2% (inactive). For `O=C(Oc1ccc(Br)cc1)c1cccnc1`, the inhibition was 4.5% (inactive). In the case of `Cc1ccc(S(=O)(=O)NCC(=O)NNC(=O)c2ccc(Br)cc2)cc1C`, the inhibition is reported as 1.69% (inactive). In the case of `CCn1c(=N)n(CC(=O)c2cccc(OC)c2)c2ccccc21`, the inhibition is reported as -13.1% (inactive). With `CCN(c1ccccc1)S(=O)(=O)c1ccc(C(=O)Nc2ccccc2OC)cc1` the inhibition was 16.8% (inactive). In the case of `COc1ccc(N=Nc2ccc(O)c(P(=O)(c3ccccc3)c3ccccc3)c2)cc1`, the inhibition is reported as 13.4% (inactive). For `CC1(C)CC[C@]2(C(=O)O)CC[C@]3(C)C(=CCC4[C@@]5(C)CC[C@H](O)C(C)(C)C5[C@H](O)C[C@]43C)[C@@H]2C1` (some centres not stated), the inhibition was -4.41% (inactive). With `NC(=O)NC(=O)CSc1nc2cc([N+](=O)[O-])ccc2n1-c1cccc(C(F)(F)F)c1` the inhibition was 84.3% (active). With `COc1cccc(/C=N/Nc2ncc(C(F)(F)F)cc2Cl)c1O` the inhibition was 102% (active). For `COc1cccc(/C=N/Nc2cc(C)nc(-c3ccccc3O)n2)c1O`, the inhibition was 12.2% (inactive). With `CC[C@]1(O)CC2CN(CCc3c([nH]c4ccccc34)[C@@](C(=O)OC)(c3cc4c(cc3OC)N(C=O)[C@H]3[C@@](O)(C(=O)OC)[C@H](OC(C)=O)[C@]5(CC)C=CCN6CC[C@]43[C@@H]65)C2)C1` (some centres not stated) the inhibition was 62.5% (inactive). For `C=CCC[C@H](Cc1ccc(F)cc1)C(=O)OC[C@@H](Cc1c[nH]c2ccccc12)NC(=O)[C@H](CC=C)CC(=O)N[C@H](CO)Cc1ccccc1`, the inhibition was 24.2% (inactive). For `O=C(CC1Nc2ccccc2NC1=O)Nc1ccccc1` (configuration not stated), the inhibition was 100% (active). In the case of `O=C(CCc1nc(-c2ccccc2)no1)Nc1cccc(C(=O)NC2CC2)c1`, the inhibition is reported as 1.1% (inactive). For `O=C(O)CCn1cc(/C=C/C(=O)c2ccc(Cl)cc2)c(-c2cccc(Br)c2)n1`, the inhibition was 78.2% (active). With `CC(C)(C)OC(=O)N[C@H](C(=O)OC(C)(C)C)c1ccc(Br)cc1` the inhibition was 0.862% (inactive). With `CNC[C@H]1Oc2c(NC(=O)C3CCCCC3)cccc2C(=O)N([C@H](C)CO)C[C@@H]1C` the inhibition was 1.2% (inactive). With `CN(c1ccccc1)S(=O)(=O)c1cc(C(=O)N2CCN(c3ncccn3)CC2)ccc1Cl` the inhibition was 3.3% (inactive). With `CC(C)(C)OC(=O)C[C@@H]1C/C=C\C[C@@H](CC(=O)N[C@H](CO)Cc2ccccc2)C(=O)NC[C@@H](c2ccccc2)OC1=O` the inhibition was 0.463% (inactive). With `COc1cc(OC)c(C(=O)NNC(=O)c2ccccc2-n2cccc2)cc1OC` the inhibition was 17.7% (inactive). With `COc1cccc(NC(=O)CSc2nnc(C3CCCCC3)n2N)c1` the inhibition was -6.52% (inactive). For `CCOc1ccc(NC(=O)CN(C)C(=O)Cc2sc(C)nc2-c2ccc(F)cc2)cc1OCC`, the inhibition was -4.92% (inactive). With `CC(C)(C)OC(=O)CNC(=O)c1[nH]cnc1C(=O)N[C@@H](CCCCN)C(=O)OC(C)(C)C` the inhibition was -4.68% (inactive). In the case of `COCCN(CCOC)S(=O)(=O)NC[C@H]1O[C@@H](n2cnc3c(N)ncnc32)[C@H](O)[C@@H]1O`, the inhibition is reported as 2.3% (inactive). For `O=C(COC(=O)c1ccc([N+](=O)[O-])o1)NC12CC3CC(CC(C3)C1)C2`, the inhibition was -15.4% (inactive). With `COc1ccc(CCNc2nc(-c3cccc(NC(C)=O)c3)cs2)cc1OC` the inhibition was -2.96% (inactive). For `COc1ccc(C(=O)OCc2cc(=O)n3ccsc3n2)cc1F`, the inhibition was -8.98% (inactive). For `COc1cc(SC#N)ccc1N=Cc1c(C)[nH]n(-c2ccc(C)cc2)c1=O`, the inhibition was 84.4% (active). With `CCN(CC)S(=O)(=O)c1ccc(N2CCCC2)c(NC(=O)c2ccc([N+](=O)[O-])o2)c1` the inhibition was 27.4% (inactive). For `CCOCCn1c(-c2ccccc2)nc2ccccc21`, the inhibition was -0.165% (inactive). With `O=C(COC(=O)c1ccc(O)cc1O)c1ccc2c(c1)OCCO2` the inhibition was 8.44% (inactive). With `CC(C)CN(Cc1c(O)ccc2c(=O)c(-c3ccccc3)coc12)CC(C)C` the inhibition was -0.974% (inactive). With `Cc1ccc2nc(-c3cccnc3)c(NC3CCCC3)n2c1` the inhibition was -4.39% (inactive). With `O=Cc1cn(Cc2ccccc2)nc1-c1cccnc1` the inhibition was -1.18% (inactive). In the case of `COc1ccc(C)cc1NC(=O)CSc1cccc[n+]1[O-]`, the inhibition is reported as -18.1% (inactive). For `Cc1cc(C)cc(NS(=O)(=O)c2ccc(F)cc2)c1`, the inhibition was -6.47% (inactive). With `Cc1ccc(-n2[nH]c(C)c(/C=N/N3C(=O)c4cccc5cccc(c45)C3=O)c2=O)cc1` the inhibition was 24.4% (inactive). For `Cc1cccc(-c2oc3ccc(-c4ccc5c(c4)OCO5)cc3c2C#Cc2cncn2C)c1`, the inhibition was 94.9% (active). In the case of `CC1CCCCN1CCCNc1ccc(C(CC(N)=O)NC(=O)c2ccccc2)cc1[N+](=O)[O-]` (configuration not stated), the inhibition is reported as 6.07% (inactive). For `Clc1ccc(CN2CCN(/N=C/c3cccnc3)CC2)cc1`, the inhibition was 3.75% (inactive). With `NC1=NC(=O)C(Cc2cccc(Cl)c2Cl)S1` (configuration not stated) the inhibition was 14.4% (inactive). In the case of `COc1ccc(-c2c(-c3cc(OC)cc(OC)c3)n(C)c3ccc(-c4ccn[nH]4)cc23)cc1`, the inhibition is reported as 109% (active). With `CCOc1ccccc1Nc1nnc(SCC(=O)NCC2CCCO2)s1` (configuration not stated) the inhibition was -6.96% (inactive). With `CNC[C@@H]1Oc2c(NS(C)(=O)=O)cccc2C(=O)N([C@@H](C)CO)C[C@H]1C` the inhibition was -11.8% (inactive). With `COc1ccc(-c2n[nH]c(C)c2-c2ccccc2OC)c(O)c1` the inhibition was 2.11% (inactive). In the case of `O=C1C=C(c2cc(C(F)(F)F)cc(C(F)(F)F)c2)C[C@@H](c2ccc3c(c2)OCO3)C1`, the inhibition is reported as 34.8% (inactive). In the case of `CCN(c1ccccc1)S(=O)(=O)c1cccc(C(=O)NCc2ccccc2CN2CCOCC2)c1`, the inhibition is reported as -15.2% (inactive). With `S=C(Nc1cccc(Cl)c1)Nc1ccc2c(c1)OCCO2` the inhibition was 4.65% (inactive). With `COc1ccc(CNc2nc(NCc3ccc(OC)cc3)c3ncn(C4CCCC4)c3n2)cc1` the inhibition was 62.8% (inactive). In the case of `O=C(Cc1cccc2ccccc12)NNC(=O)Nc1ccc(Cl)cc1`, the inhibition is reported as 8.44% (inactive). In the case of `Cc1cccc(C(=O)OCC(=O)NC(C)C2CC3CCC2C3)c1O` (configuration not stated), the inhibition is reported as -4.77% (inactive). In the case of `Cc1ccc(-c2csc(-c3c[nH]c4ccccc34)n2)cc1`, the inhibition is reported as 0.177% (inactive). For `CC1(C)CC[C@@]2(C(=O)O)C(C1)C1=CCC3[C@@]4(C)CC[C@H](O)C(C)(C)C4CC[C@@]3(C)[C@]1(C)C[C@H]2O` (some centres not stated), the inhibition was 87.8% (active). For `COc1ccc(NC(=O)Nc2ccc3c(c2)C(=O)N([C@H](C)CO)C[C@H](C)[C@@H](CN(C)C(=O)Nc2ccc4c(c2)OCO4)O3)cc1`, the inhibition was -11% (inactive). For `Cc1cc(N=Nc2ccc3ccccc3c2)ccc1O`, the inhibition was 112% (active). For `O=C(Nc1ccccc1Cl)/C(Cl)=C(\Cl)S(=O)c1ccccc1` (configuration not stated), the inhibition was 145% (active). In the case of `COc1cc(C#Cc2ccc3cc(CCCO)oc(=O)c3c2)cc(OC)c1`, the inhibition is reported as 11.5% (inactive). In the case of `CCCCN(CCCC)CCC(O)c1cc2c(Cl)cc(Cl)cc2c2cc(C(F)(F)F)ccc12` (configuration not stated), the inhibition is reported as 95.2% (active). With `COc1cc(OC)cc(-c2cc3ccc(F)cc3cn2)c1` the inhibition was 47% (inactive). For `Cc1nn(-c2ccccc2)c(C)c1NC(=O)COc1ccc(Cl)cc1Cl`, the inhibition was 22.1% (inactive). For `Cc1cccc(OCC(=O)OCC(=O)Nc2ccc(Cl)cn2)c1`, the inhibition was 0.766% (inactive). For `CC1CCCCC1NCC(=O)Nc1ccccc1C(=O)Nc1ccccc1` (configuration not stated), the inhibition was -14.1% (inactive). For `Cc1ccc2c(N)c(C(=O)c3ccccc3)sc2n1`, the inhibition was 45.8% (inactive). In the case of `O=C(N/N=C/c1cccc([N+](=O)[O-])c1)c1ccncc1`, the inhibition is reported as 0.983% (inactive). In the case of `COc1cc(OC)cc(C(=O)NNC(=O)Cc2cccs2)c1`, the inhibition is reported as -7.32% (inactive). In the case of `C[C@]12C=CC(=O)C=C1CC[C@@H]1[C@@H]2C(=O)C[C@@]2(C)[C@H]1CC[C@]2(O)C(=O)CO`, the inhibition is reported as -3.96% (inactive) and -10.9% (inactive). With `Cc1cc(C)cc(OCC(=O)Nc2ccc(N3CCOCC3)cc2N2CCOCC2)c1` the inhibition was 6.1% (inactive). With `O=C(Nc1cn(-c2ccccc2)nc1-c1ccccc1)c1ccccc1` the inhibition was -3.4% (inactive). For `Oc1ccc(Br)cc1/C=N/Nc1ccccn1`, the inhibition was 101% (active). In the case of `CCCc1cc(=O)[nH]c(SCC(=O)Nc2ccc(S(=O)(=O)N3CCCC3)cc2)n1`, the inhibition is reported as 15.6% (inactive). In the case of `C=CCC[C@H](Cc1ccc(F)cc1)C(=O)OC[C@H](C)NC(=O)[C@H](CC=C)CC(=O)N(CCO)Cc1ccccc1`, the inhibition is reported as -9.39% (inactive). For `C[C@H](CO)N1C[C@H](C)[C@H](CN(C)C(=O)Nc2ccc(C(F)(F)F)cc2)Oc2c(NC(=O)c3ccncc3)cccc2C1=O`, the inhibition was 6.77% (inactive). For `O=C(NNC(=O)c1ccc(Cl)cc1Cl)c1cccs1`, the inhibition was 5.32% (inactive). With `O=C(N=C1SC2CS(=O)(=O)CC2N1c1ccccc1)c1ccccc1` (configuration not stated) the inhibition was -9.26% (inactive). For `CCN(CC)C(=O)c1nc[nH]c1C(=O)N(C)Cc1ccccc1`, the inhibition was -14.8% (inactive). In the case of `CSc1nnc(NC(=O)c2nc(S(=O)(=O)Cc3ccc(C)cc3)ncc2Cl)s1`, the inhibition is reported as 104% (active). In the case of `CC(=O)Nc1ccc(NC(=O)COc2ncnc3ccccc23)cc1`, the inhibition is reported as -6.11% (inactive). With `O=C1CCC/C=C/C[C@@H](CC(=O)N(CCO)Cc2ccccc2)C(=O)NC[C@H](c2ccccc2)O1` the inhibition was -5.63% (inactive). With `Oc1c(CN2CCN(c3ccc(F)cc3)CC2)cc(Cl)c2cccnc12` the inhibition was 138% (active). For `O=C(CN1C(=O)NC2(CCCCCCC2)C1=O)NCc1ccc(F)cc1`, the inhibition was -11.3% (inactive). In the case of `O=C(Cn1cnc2ccccc2c1=O)NNC(=O)c1ccccc1F`, the inhibition is reported as -14% (inactive).
